# Counter-ions that a name gives are not always drawn.
# How the values were obtained:
# Assay in all cases: Euclidean distance of Cell Painting phenotypic profile (signed KS, 77 features) to DMSO centroid (dimensionless distance); 5 or 10 uM (library dependent); higher = stronger phenotypic change vs DMSO (phenoactivity)
# Details in all cases: 48 h
# 786-O = tested on: 786-O
# In short: (§1)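 Phenoactivity is defined as the Euclidean distance from a compound profile to the median vehicle profile. Each profile comprised 77 Harmony features, scored as signed Kolmogorov-Smirnov statistics versus same-plate vehicle wells, then plate-position corrected, correlation-weighted and replicate-averaged at the top dose. Five cancer lines and one healthy fibroblast line were exposed to library compounds for 48 h at 10 or 5 uM (0.1% DMSO final).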
# A549 = tested on: A549
# In short: as §1
# DU145 = tested on: DU145
# In short: as §1
# FB = tested on: FB
# In short: as §1
# HEPG2 = tested on: HEPG2
# In short: as §1
# OVCAR4 = tested on: OVCAR4
# In short: as §1
SMILES,Euclidean distance (786-O),Euclidean distance (A549),Euclidean distance (DU145),Euclidean distance (FB),Euclidean distance (HEPG2),Euclidean distance (OVCAR4)
Clc1ccc(C(Cn2ccnc2)OCc2ccsc2Cl)c(Cl)c1 (configuration not stated) [Tioconazole],1.07,0.786,2.41,1.25,1.14,1.44
C[C@@H](O[C@H]1OCCN(Cc2nn(P(=O)(O)O)c(=O)[nH]2)[C@H]1c1ccc(F)cc1)c1cc(C(F)(F)F)cc(C(F)(F)F)c1 [Fosaprepitant dimeglumine salt],1.86,1.37,1.18,1.21,1.4,0.995
C[C@H]1C[C@H]2[C@@H]3CCC4=CC(=O)C=C[C@]4(C)[C@@]3(F)[C@@H](O)C[C@]2(C)[C@@]1(O)C(=O)CO [Betamethasone],1.28,2.01,2.37,1.68,0.663,2
CCCCNc1ccc(C(=O)OCCN(C)C)cc1 [Tetracaine HCl],0.993,0.918,0.964,1.06,0.941,1.79
C[C@H]1NCc2cc(-c3ccc4c(=O)c(C(=O)O)cn(C5CC5)c4c3OC(F)F)ccc21 [Garenoxacin],0.629,0.876,0.678,1.54,0.463,1.08
Nc1ccc(C(=O)O)c(O)c1 [Sodium 4-Aminosalicylate],1.34,2.62,1.27,2.47,1.02,1.43
O=C1NC(=O)C(=Cc2ccc(-c3ccc(F)cc3)o2)S1 (stereo in doubt),1.04,0.938,1.43,1.29,0.808,1.33
Cc1noc(NS(=O)(=O)c2ccc(N)cc2)c1C [Sulfisoxazole],1.32,0.853,1.02,0.984,0.555,1.26
COc1ccc(-c2cc3c(C)nc(N)nc3n([C@H]3CC[C@H](OCCO)CC3)c2=O)cn1,4.94,3.33,2.31,4.31,2.12,3.03
C[C@H](Cn1cnc2c(N)ncnc21)OCP(=O)(O)O [Tenofovir],1.59,1.45,0.705,0.924,1.26,1.07
CNC(=O)c1cc(Oc2ccc3nc(N[C@@H]4CCCC[C@H]4O)sc3c2)ccn1,0.859,1.04,1.3,1.9,0.898,1.22
COc1ccc2cc1Oc1ccc(cc1)C[C@H]1c3c(cc4c(c3Oc3cc5c(cc3OC)CCN(C)[C@@H]5C2)OCO4)CCN1C [Cepharanthine],4.22,4.24,3.62,4.8,3.63,3.87
CC(=O)NS(=O)(=O)c1ccc(N)cc1 [Sulfacetamide sodium salt hydrate],1.2,0.692,0.872,1.61,0.38,1.53
O=C1c2cccc3c2[C@H](CCC3)CN1[C@@H]1CN2CCC1CC2 [Palonosetron HCl],1.56,0.602,0.971,0.972,1.29,1.22
CN(C)CCCN1c2ccccc2Sc2ccc(Cl)cc21 [Chlorpromazine],1.47,1.98,1.56,2.21,2.01,1.04
CC(CCc1ccc(O)cc1)NCC(O)c1ccc(O)cc1 (configuration not stated) [Ractopamine HCl],0.802,0.83,0.987,1.14,0.522,1.07

SMILES,Euclidean distance (786-O),Euclidean distance (A549),Euclidean distance (DU145),Euclidean distance (FB),Euclidean distance (HEPG2),Euclidean distance (OVCAR4)
CNCCc1ccccn1 [Betahistine mesylate],0.848,0.566,1.17,0.999,0.422,0.933
COC(=O)Nc1nc2cc(C(=O)c3ccccc3)ccc2[nH]1 [Mebendazole],3.02,3.03,3.69,2.58,3,2.7
COc1ncnc(NS(=O)(=O)c2ccc(N)cc2)c1OC [Sulfadoxine],0.66,1.24,0.743,0.491,0.397,1.39
C=CC(=O)N1CCC(CNc2ncnc(N)c2-c2ccc(Oc3ccccc3)cc2)CC1 [Evobrutinib],0.935,0.683,2.24,0.97,0.714,0.874
CCOc1ccc2c(-c3cccc(F)c3)nn(CC(=O)N(C)c3ccc4nc(C)oc4c3)c(=O)c2c1,1.05,0.995,1.36,0.808,0.431,0.932
CCCCc1nc2cc(/C=C/C(=O)NO)ccc2n1CCN(CC)CC [Pracinostat (SB939)],2.82,4.04,3.89,4.08,3.78,3.46
CN1CCC(CNc2ccc3ncc(-c4cccc(OC(F)(F)F)c4)n3n2)CC1 [SGI-1776 free base],2.39,3.26,1.73,3.26,4,1.54
CC(C)(O)CC(=O)NCCn1ccc2ncnc(Nc3ccc(Oc4cccc(C(F)(F)F)c4)c(Cl)c3)c21,1.98,2.02,1.57,1.52,1,1.73
CC(C)(C)c1cnc(CSc2cnc(NC(=O)C3CCNCC3)s2)o1,2.67,3.69,2.93,3.38,2.81,3.27
CSCCNc1nc(SCCC(F)(F)F)nc2c1ncn2[C@@H]1O[C@H](COP(=O)(O)OP(=O)(O)C(Cl)(Cl)P(=O)(O)O)[C@@H](O)[C@H]1O [Cangrelor Tetrasodium],1.09,1.07,0.563,1.25,0.767,0.58
CCC(=O)c1c(O)cc(O)cc1O [Flopropione],1.34,0.879,1.2,1.39,0.447,1.04
Nc1cc(C(F)(F)F)c(-c2nc(N3CCOCC3)nc(N3CCOCC3)n2)cn1 [Bimiralisib (PQR309)],2.95,2.83,1.83,4.83,2.44,2.86
CCCCCCCCCC(=O)OC1(c2ccc(Cl)cc2)CCN(CCCC(=O)c2ccc(F)cc2)CC1 [Haloperidol Decanoate],0.828,1.13,1.01,0.816,0.961,1.26
O=c1ccc2cc3ccoc3cc2o1 [Psoralen],1.35,0.643,0.873,1.16,1.17,1.04
CCCCCOC(=O)Nc1nc(=O)n([C@@H]2O[C@H](C)[C@@H](O)[C@H]2O)cc1F [Capecitabine],1.77,0.754,1.15,0.899,0.821,1.23
Oc1ccc(/C=C/c2cc(O)cc(O)c2)cc1 [Resveratrol],2.22,1.93,1.94,1.74,0.81,1.92

# Source: the supplement of paper PMC10127200
